These results are taken from PubChem BioAssay (NCATS).

The target of assay [1] is Glucocorticoid receptor (Homo sapiens) (UniProt P04150). In words: GR-EFC Redistribution (AID 451; calls by dose curve; further: potency means the concentration at half of the fitted maximal effect). To be noted: CHO-K1 GR-EFC translocation, beta-gal luminescence, 2 h. The method in brief:
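CHO-K1 cells stably expressing nuclear-localized β-gal enzyme acceptor and GR fused C-terminally to the enzyme donor fragment; ligand-driven nuclear translocation restores β-gal by complementation. Compounds titrated up to 46 uM final, 2 h at 37 °C; luminescence read.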

The target in assay [2] is Mitogen-activated protein kinase 10 (Mus musculus) (UniProt Q61831). In words: JNK3 AlphaScreen Assay (AID 530; active means well fitted curve in either direction with a large enough effect, not every such curve was filed as active;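 further: kinase came from lysate of stimulated human HepG2 cells; signal reports phosphorylation of biotinylated GST-cJun 1-79 at Ser73 with 10 µM ATP; series mostly up to about 57 µM; on the % scale 0 is the no-effect control and ±100 the full control effect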). In short, it runs like this: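 Phosphorylation of biotinylated GST-cJun(1-79) at Ser73 is measured by AlphaScreen proximity luminescence. Enzyme is JNK3 in HepG2 lysates activated with interleukin-1beta and tumor necrosis factor alpha; ATP is 10 uM final.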
For assay [3], the target named is 3',5'-cyclic-AMP phosphodiesterase 4B (Homo sapiens) (UniProt Q07343). The assay is described as follows: qHTS Assay for Inhibitors of PDE-IV (AID 607; active means well fitted activation curve with a large enough effect in the main read-out, with a control signal flat, not every such curve was filed as active; further: % of control where 0% means no effect). The method in brief: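 The readout is membrane depolarisation from a cAMP-sensing CNG channel, detected with a potential dye at ex 535/em 590. Cells were HEK293-derived (endogenous PDE-IV) at 1000 cells/well, titrated up to 22.9 uM final.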
3',5'-cyclic-AMP phosphodiesterase 4B (Homo sapiens), sequence (Q07343 whole entry, looked up): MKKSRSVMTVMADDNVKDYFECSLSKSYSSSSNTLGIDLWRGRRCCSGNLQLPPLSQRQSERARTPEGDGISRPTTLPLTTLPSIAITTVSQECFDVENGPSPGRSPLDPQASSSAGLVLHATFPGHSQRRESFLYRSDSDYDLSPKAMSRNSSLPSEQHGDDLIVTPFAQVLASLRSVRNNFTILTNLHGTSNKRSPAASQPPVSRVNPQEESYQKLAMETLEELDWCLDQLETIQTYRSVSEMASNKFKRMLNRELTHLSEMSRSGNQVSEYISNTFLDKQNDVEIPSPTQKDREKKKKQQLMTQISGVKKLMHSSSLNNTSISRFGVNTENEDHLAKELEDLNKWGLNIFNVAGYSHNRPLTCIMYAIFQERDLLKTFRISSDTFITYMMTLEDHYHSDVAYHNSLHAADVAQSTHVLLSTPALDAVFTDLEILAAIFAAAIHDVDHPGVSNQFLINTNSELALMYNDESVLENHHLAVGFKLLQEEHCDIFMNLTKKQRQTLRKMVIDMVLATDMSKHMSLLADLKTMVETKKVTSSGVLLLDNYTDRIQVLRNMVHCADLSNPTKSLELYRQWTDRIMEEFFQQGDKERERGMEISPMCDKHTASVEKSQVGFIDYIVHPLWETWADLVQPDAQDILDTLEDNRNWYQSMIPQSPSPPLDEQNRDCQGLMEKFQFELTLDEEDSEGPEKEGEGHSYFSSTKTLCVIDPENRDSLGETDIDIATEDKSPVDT

The target in assay [4] is Cytochrome P450 2C9 (Homo sapiens) (UniProt P11712). In words: qHTS Assay for Inhibitors and Substrates of Cytochrome P450 2C9 (AID 883). Further: nearly all actives have a fitted effect of over 60% in size. Further: potency means the concentration at half of the fitted maximal effect. On activity change, negative = inhibition: on the % scale 0 is the no-effect control and ±100 the full control effect. In short, it runs like this: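 CYP2C9 deoxyluciferin hydroxylation, 37C, 60 min with NADPH regeneration; 10nM enzyme, 100uM Luciferin-H (KM). Glo detection reagent stopped reaction; luminescence normalized to sulphaphenazole (57uM) full inhibition.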
Cytochrome P450 2C9 (Homo sapiens), sequence (P11712 whole entry, looked up): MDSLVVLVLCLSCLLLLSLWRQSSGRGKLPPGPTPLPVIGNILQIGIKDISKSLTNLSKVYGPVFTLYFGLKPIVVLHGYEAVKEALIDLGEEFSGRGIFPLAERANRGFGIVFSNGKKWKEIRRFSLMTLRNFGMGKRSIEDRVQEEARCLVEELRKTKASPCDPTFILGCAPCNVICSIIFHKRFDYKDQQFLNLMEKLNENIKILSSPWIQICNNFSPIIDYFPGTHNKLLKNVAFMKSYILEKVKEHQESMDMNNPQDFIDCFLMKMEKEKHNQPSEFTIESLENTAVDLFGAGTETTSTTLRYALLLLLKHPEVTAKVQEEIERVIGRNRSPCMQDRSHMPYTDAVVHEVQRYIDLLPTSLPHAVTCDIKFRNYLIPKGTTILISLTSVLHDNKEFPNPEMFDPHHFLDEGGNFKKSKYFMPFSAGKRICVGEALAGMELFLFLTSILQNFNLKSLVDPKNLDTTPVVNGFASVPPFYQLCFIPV
Background: qHTS replaces the single test concentration by a dilution series.

Assay [5] has as its target Cytochrome P450 2D6 (Homo sapiens) (UniProt P10635). The assay is described as follows: qHTS Assay for Inhibitors and Substrates of Cytochrome P450 2D6 (AID 891). Further: nearly all actives have a fitted effect of over 60% in size. Further: potency means the concentration at half of the fitted maximal effect.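 On activity change, negative = inhibition: luciferin methyl ether substrate demethylated by CYP2D6 with NADPH regeneration; on the % scale 0 is the no-effect control and ±100 the full control effect.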 In short, it runs like this: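 Luminescent read-out of luciferin formed by 5 nM human CYP2D6 demethylating 30 uM Luciferin-ME EGE (Km level) over 60 min at room temperature after NADPH regeneration addition. Data normalized to full inhibition by 1.43 uM quinidine.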

In assay [6] the target is Cytochrome P450 2C19 (Homo sapiens) (UniProt P33261). The assay is described as follows: qHTS Assay for Inhibitors and Substrates of Cytochrome P450 2C19 (AID 899). Further: nearly all actives have a fitted effect of over 60% in size. Further: potency means the concentration at half of the fitted maximal effect. In short, it runs like this: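 In 50mM KPO4, the reaction held 5nM enzyme and KM-level (10uM) Luciferin-H EGE; it ran 60 min at 37C after NADPH regeneration and a 10 min compound preincubation. Luminescence values were scaled to 57uM ketoconazole as complete inhibition.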
Cytochrome P450 2C19 (Homo sapiens), sequence (P33261 whole entry, looked up): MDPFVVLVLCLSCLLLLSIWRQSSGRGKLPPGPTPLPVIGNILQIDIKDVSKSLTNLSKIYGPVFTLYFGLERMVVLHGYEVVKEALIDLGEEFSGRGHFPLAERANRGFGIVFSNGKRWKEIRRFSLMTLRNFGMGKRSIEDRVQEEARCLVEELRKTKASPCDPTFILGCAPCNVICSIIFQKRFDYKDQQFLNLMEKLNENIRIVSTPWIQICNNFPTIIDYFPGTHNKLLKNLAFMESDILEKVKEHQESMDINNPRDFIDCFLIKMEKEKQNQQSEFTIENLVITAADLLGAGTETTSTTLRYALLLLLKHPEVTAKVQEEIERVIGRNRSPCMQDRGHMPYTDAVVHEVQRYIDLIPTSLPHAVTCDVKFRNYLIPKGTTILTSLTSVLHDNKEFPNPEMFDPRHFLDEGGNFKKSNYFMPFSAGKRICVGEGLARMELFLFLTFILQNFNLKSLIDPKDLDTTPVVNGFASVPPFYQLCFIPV

Assay [7] concerns the target Glucocorticoid receptor (Homo sapiens) (UniProt P04150). The assay is described as follows: GR-GFP Redistribution (AID 450;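 active means compounds whose dose series gives a full or clear partial fitted curve of increased nuclear translocation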; further: potency means the concentration at half of the fitted maximal effect).
Assay [8] has as its target Ubiquitin carboxyl-terminal hydrolase 1 (Homo sapiens) (UniProt O94782). In words: Inhibitors of USP1/UAF1: Pilot qHTS (AID 504865). Further: potency means the concentration at half of the fitted maximal effect; nearly all actives have a fitted effect of over 35% in size. In short, it runs like this:
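USP1/UAF1 complex at 1 nM preincubated 15 min at room temperature with compound, then Ub-Rho substrate added at 150 nM final. Fluorescence (480/540 nm) read kinetically in 50 mM HEPES pH 7.8, 0.5 mM EDTA, 1 mM TCEP, 0.1 mg/ml BSA, 0.01% Tween-20.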

Assay [9] addresses Tumor susceptibility gene 101 protein (Homo sapiens) (UniProt Q99816). The assay is described as follows: qHTS Assay for Iinhibitors of HIV-1 Budding by Blocking the Interaction of PTAP/TSG101: Hit Validation (AID 651600). Further: on the % scale 0 is the no-effect control and ±100 the full control effect; nearly all actives have a fitted effect of over 70% in size. The method in brief: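 Fluorescence polarization binding assay: Tsg101 binding domain (10 uM) mixed with compounds and FITC-labeled PTAP peptide (50 nM) in HEPES pH 7.5, 0.15 M NaCl, 0.01% Tween 20, EDTA, TCEP; 20 min at r.t.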

Assay [10] concerns the target Cytochrome P450 3A4 (Homo sapiens) (UniProt P08684). In words: qHTS Assay for Inhibitors and Substrates of Cytochrome P450 3A4 (AID 884). Further: potency means the concentration at half of the fitted maximal effect; nearly all actives have a fitted effect of over 50% in size. In short, it runs like this:
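Luminescent readout of luciferin produced by CYP3A4 (20 nM) dealkylation of Luciferin-PPXE, 25 uM (its KM). NADPH-driven reaction ran 60 min at RT after 10 min compound preincubation; data scaled to 57 uM ketoconazole as 100% inhibition.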

The target is the same in assay [11]. In words: qHTS Assay for Activators of Cytochrome P450 3A4 (AID 885). Further: nearly all actives have a fitted effect of over 65% in size. In short, it runs like this:
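Activators are scored by enhanced luminescence from CYP3A4 conversion of luciferin-PPXE (25uM, equal to KM) to luciferin, after 60 min at RT with an NADPH-regenerating system.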

For assay [12], the target named is DNA dC->dU-editing enzyme APOBEC-3G (Homo sapiens) (UniProt Q9HC16). The assay is described as follows: qHTS for inhibitors of Vif-A3G interactions: Validation (AID 588379). Further: 0% is about no effect. The method in brief: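 Yellow fluorescence (Ex 488, Em 500-530) of Vif-coexpressing HeLa A3G-eYFP cells, scanned by Acumen cytometer, reports blocked A3G degradation. Cells plated at 700/well overnight at 37 deg C before compound addition, then a further overnight compound incubation at 37 deg C.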
DNA dC->dU-editing enzyme APOBEC-3G (Homo sapiens), sequence (Q9HC16 whole entry, looked up): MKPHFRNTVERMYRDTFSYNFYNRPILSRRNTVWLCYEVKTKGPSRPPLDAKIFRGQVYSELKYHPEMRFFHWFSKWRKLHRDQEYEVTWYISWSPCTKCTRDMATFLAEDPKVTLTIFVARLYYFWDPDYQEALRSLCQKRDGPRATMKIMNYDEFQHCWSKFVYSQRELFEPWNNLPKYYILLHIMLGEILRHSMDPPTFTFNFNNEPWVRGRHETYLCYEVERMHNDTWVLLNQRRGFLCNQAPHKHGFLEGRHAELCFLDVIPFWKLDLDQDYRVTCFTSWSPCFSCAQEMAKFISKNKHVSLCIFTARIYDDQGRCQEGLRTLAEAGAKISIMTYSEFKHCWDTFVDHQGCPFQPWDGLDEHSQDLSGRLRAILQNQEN

Unmarked numbers belong to inactive results. Results filed as inconclusive are left out. The source made the active and inactive calls. Unless noted, the call rests on the fitted dose curve; in most records, active means well fitted curve in the direction sought with a large enough effect; inconclusive means small, poorly fitted or top-dose-only effect, or another doubt; inactive means no such curve, though single readings can be large; an effect the other way counts as inactive or inconclusive.

Glucocorticoid receptor (Homo sapiens), sequence (P04150 whole entry, looked up, the tested form may be a part): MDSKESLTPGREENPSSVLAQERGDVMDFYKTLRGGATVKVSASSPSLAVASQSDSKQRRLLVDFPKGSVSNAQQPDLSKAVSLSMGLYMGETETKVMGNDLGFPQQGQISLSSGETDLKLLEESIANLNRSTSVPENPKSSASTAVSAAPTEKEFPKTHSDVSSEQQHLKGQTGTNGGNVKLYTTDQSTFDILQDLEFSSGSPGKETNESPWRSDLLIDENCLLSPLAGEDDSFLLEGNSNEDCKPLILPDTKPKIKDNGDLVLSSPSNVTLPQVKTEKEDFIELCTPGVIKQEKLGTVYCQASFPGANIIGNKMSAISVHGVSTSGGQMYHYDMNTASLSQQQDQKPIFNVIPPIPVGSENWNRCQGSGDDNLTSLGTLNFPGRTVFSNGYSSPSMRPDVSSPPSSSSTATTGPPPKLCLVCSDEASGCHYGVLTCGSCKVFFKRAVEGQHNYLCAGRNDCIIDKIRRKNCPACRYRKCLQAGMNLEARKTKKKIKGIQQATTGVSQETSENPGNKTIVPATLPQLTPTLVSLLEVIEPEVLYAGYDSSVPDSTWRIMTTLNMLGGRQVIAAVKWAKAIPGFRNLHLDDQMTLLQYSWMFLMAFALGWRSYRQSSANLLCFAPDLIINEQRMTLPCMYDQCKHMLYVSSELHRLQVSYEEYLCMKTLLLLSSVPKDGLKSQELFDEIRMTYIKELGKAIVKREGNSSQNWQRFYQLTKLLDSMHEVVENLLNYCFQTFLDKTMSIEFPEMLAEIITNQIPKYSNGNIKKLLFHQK
Cytochrome P450 2D6 (Homo sapiens), sequence (P10635 whole entry, looked up): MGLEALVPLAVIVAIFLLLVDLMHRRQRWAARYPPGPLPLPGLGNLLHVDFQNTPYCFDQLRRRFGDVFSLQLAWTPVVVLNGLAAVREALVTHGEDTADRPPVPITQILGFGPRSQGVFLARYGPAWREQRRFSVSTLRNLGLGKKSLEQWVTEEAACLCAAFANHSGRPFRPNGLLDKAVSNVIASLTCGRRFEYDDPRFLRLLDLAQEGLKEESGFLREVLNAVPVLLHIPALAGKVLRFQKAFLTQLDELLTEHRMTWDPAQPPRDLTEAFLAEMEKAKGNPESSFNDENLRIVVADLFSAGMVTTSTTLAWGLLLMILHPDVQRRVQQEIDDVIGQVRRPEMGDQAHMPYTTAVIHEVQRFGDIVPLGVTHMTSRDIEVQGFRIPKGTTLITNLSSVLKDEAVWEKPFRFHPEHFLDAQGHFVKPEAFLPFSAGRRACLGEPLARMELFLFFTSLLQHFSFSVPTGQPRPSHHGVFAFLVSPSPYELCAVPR
Cytochrome P450 3A4 (Homo sapiens), sequence (P08684 whole entry, looked up): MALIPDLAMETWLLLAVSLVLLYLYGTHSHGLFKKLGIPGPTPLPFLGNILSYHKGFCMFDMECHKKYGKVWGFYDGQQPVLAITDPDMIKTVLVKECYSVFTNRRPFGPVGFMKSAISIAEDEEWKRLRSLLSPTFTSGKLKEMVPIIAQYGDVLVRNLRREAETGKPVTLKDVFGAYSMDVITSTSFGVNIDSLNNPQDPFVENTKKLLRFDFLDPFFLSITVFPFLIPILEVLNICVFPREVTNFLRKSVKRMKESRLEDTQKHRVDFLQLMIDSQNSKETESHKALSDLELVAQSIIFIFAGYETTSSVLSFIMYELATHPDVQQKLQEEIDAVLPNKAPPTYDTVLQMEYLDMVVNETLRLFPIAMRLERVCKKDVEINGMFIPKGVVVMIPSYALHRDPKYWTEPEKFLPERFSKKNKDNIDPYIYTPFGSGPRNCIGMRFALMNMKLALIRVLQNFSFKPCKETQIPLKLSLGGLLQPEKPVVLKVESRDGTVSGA
Ubiquitin carboxyl-terminal hydrolase 1 (Homo sapiens), sequence (O94782 whole entry, looked up): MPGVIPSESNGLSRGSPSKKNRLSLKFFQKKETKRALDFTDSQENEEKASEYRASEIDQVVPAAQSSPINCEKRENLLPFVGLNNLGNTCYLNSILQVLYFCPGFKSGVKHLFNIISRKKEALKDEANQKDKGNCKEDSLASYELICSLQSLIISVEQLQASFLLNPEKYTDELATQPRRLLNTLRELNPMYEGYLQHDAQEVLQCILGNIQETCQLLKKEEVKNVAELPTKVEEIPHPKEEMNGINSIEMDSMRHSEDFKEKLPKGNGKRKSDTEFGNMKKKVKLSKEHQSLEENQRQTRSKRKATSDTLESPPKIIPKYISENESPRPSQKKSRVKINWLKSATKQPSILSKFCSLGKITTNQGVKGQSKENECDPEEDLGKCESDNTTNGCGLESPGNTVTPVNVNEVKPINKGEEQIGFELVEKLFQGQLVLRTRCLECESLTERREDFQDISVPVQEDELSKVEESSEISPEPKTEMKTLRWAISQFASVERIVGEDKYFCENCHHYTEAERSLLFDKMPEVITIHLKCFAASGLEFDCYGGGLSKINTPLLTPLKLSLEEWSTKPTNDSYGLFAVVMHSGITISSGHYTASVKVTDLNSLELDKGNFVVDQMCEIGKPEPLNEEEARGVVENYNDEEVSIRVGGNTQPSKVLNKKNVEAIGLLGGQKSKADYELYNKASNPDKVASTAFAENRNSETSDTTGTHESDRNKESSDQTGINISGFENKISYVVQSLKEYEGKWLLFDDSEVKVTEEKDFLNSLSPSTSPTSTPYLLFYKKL

Regarding `CC(C)C[C@@H](CC(=O)N[C@@H](CCC(=O)O)CC(=O)O)NC(=O)[C@@H]1CCCC[C@H]1NC(=O)C[C@H](CCCN)NC(=O)C[C@H](Cc1c[nH]c2ccccc12)NC(=O)[C@@H]1CCCC[C@H]1N`, in [1], the Potency was greater than 46 µM. The Potency entry in [2], in assay [3], in assay [4], in assay [5] and in assay [6] was “inactive” in each case.

As to `Cc1c(C(=O)O)c(O)cc2c1C(=O)c1c(O)c([C@@H]3O[C@H](CO)[C@@H](O)[C@H](O)[C@@H]3O)c(O)c(O)c1C2=O`, the Potency in assay [7] and in assay [1] was greater than 46 µM each time. The Potency result in assay [2], in assay [4], in assay [5] and in assay [6] was “inactive” in each case.

Regarding `CC(C)C[C@@H](CC(=O)N[C@@H](CCC(=O)O)CC(=O)O)NC(=O)[C@@H]1CNCC[C@H]1NC(=O)C[C@H](CCCN)NC(=O)C[C@H](Cc1c[nH]c2ccccc12)NC(=O)[C@@H]1CCCC[C@H]1N`, the Potency in [1] is greater than 46 µM. The Potency entry in assay [2], in assay [3], in [4], in [5] and in [6] was “inactive” in each case.

For `CC(=O)OC[C@@H]1O[C@@H](Oc2cc(OC(C)=O)c3c(=O)cc(-c4ccc(OC(C)=O)c(OC(C)=O)c4)oc3c2)[C@H](OC(C)=O)[C@H](OC(C)=O)[C@@H]1OC(C)=O`, the Potency in [7] and in [1] was greater than 46 µM throughout. The Potency result in assay [2], in assay [4], in assay [5] and in [6] was “inactive” throughout.

`Cc1ccc2[nH]c3c(N4CCN(Cc5ccccc5)CC4)ncnc3c2c1`: the Potency in [7] was greater than 20.6 µM.

Take `CCCC[C@H](CC)CN=C(N)NC(N)=NCCCCCCN=C(N)NC(N)=NC[C@@H](CC)CCCC`: the Potency in assay [7] was greater than 20.6 µM; in assay [1], greater than 20.6 µM; in [5], 3.16 µM (active); in [8], 28.2 µM (active). The Potency entry in assay [2] and in assay [3] was “inactive” in each case.

For the compound `CC(C)C1=CC2=CC[C@H]3[C@@](C)(CCC[C@]3(C)C(=O)O)[C@@H]2CC1`, the values for the Potency in [7], in [1] and in assay [4] were greater than 46 µM, greater than 46 µM and 12.6 µM (active), respectively. The Potency entry in assay [2], in [3] and in assay [5] was “inactive” each time.

Turning to `Cc1ccccc1N1C(=O)CC(Sc2nnc(-c3ccccc3)o2)C1=O` (stereo not drawn), in [7], the Potency was greater than 20.6 µM.

Regarding `COc1cccc(-c2nnc3sc(-c4cccs4)nn23)c1`, in assay [7], the Potency is greater than 20.6 µM.

For `C=C[C@@]1(C)C=C2CC[C@@H]3[C@](C)(CCC[C@@]3(C)C(=O)O)[C@H]2CC1`, the Potency was greater than 46 µM in [7], greater than 46 µM in [1] and 6.31 µM (active) in [4]. Besides, the Potency entry in assay [2], in [3] and in assay [5] was “inactive” each time.

Turning to `NCCC[C@@H](CC(=O)N[C@@H]1CCCC[C@H]1C(=O)N[C@H](CC(=O)N[C@@H](CCC(=O)O)CC(=O)O)Cc1c[nH]c2ccccc12)NC(=O)C[C@H](Cc1ccccc1)NC(=O)[C@@H]1CCCC[C@H]1N`, the Potency in [1] is greater than 46 µM. The Potency result in [2], in [3], in assay [4], in assay [5] and in [6] was “inactive” in each case.

With `CCN(CC)C(=O)c1sc2nc(-c3cccs3)cc(-c3cccs3)c2c1N`, the Potency in assay [7] is greater than 20.6 µM. The Potency result in assay [9] is “inactive”.

Consider `C=C/C(=C\C)C[C@@H](CC(=O)N[C@@H](CCC(=O)O)CC(=O)O)NC(=O)[C@@H]1CNCC[C@H]1NC(=O)C[C@@H](NC(=O)C[C@H](Cc1ccccc1)NC(=O)[C@@H]1CCCC[C@H]1N)C(C)C`, for which, in assay [1], the Potency is greater than 46 µM. Also, the Potency result in [2], in [3], in assay [4], in assay [5] and in assay [6] was “inactive” each time.

As for `C[C@@H]1C(=O)O[C@H]2[C@@H](O)[C@@]34[C@H]5C[C@H](C(C)(C)C)[C@@]36[C@H](OC(=O)[C@@H]6O)O[C@@]4(C(=O)O5)[C@@]12O`, the Potency in assay [7] and in assay [1] was greater than 46 µM in each case. The Potency entry in assay [2] and in assay [3] was “inactive” each time.

As for `NCCC[C@@H](CC(=O)N[C@@H]1CCNC[C@H]1C(=O)N[C@H](CC(=O)N[C@@H](CCC(=O)O)CC(=O)O)Cc1ccccc1)NC(=O)C[C@H](Cc1ccccc1)NC(=O)[C@@H]1CCCC[C@H]1N`, the Potency in [1] is greater than 46 µM. Besides, the Potency result in assay [2], in assay [3], in assay [4], in assay [5] and in assay [6] was “inactive” each time.

As for `CCCCN(CCCC)c1nc2ccccc2nc1C(C#N)C(=O)NCCCOC` (stereo not drawn), the Potency in assay [7] was greater than 20.6 µM.

For `OCc1ccncc1.OCc1ccncc1.[Cl][Pt]([Cl])([Cl])[Cl]`, the Potency in [7] was greater than 46 µM; in assay [1], greater than 9.22 µM. In assay [2], the activity change, negative = inhibition is 0.578% [at 11.4 µM]. For the same compound, the Potency entry in assay [3] is “inactive”.

Consider `Cn1c(NCC(O)c2ccccc2)nc2c1c(=O)n(Cc1ccc(Cl)c(Cl)c1)c(=O)n2C` (stereo not drawn), for which the Potency in [7] was greater than 20.6 µM.

For `O=C(O)CCCC[C@@H]1SC[C@H]2NC(=O)N[C@H]12`, the Potency in assay [7] and in assay [1] was greater than 46 µM each time.

Regarding `CN1C[C@H](C(=O)N[C@]2(C)O[C@@]3(O)[C@H]4CCCN4C(=O)[C@@H](Cc4ccccc4)N3C2=O)C[C@H]2c3cccc4[nH]cc(c34)C[C@@H]21`, the Potency in assay [7] and in [1] was greater than 46 µM each time. Further, the Potency result in assay [2] and in assay [3] was “inactive” each time.

Consider `C=CCn1c(SCC(=O)c2ccc(NS(=O)(=O)c3ccccc3)cc2)nnc1-c1cccs1`, for which, in assay [7], the Potency was greater than 20.6 µM.

For `O=c1cc(-c2ccccc2)oc2c1ccc1ccccc12`, the Potency in [7] was greater than 46 µM; in assay [1], greater than 46 µM; in assay [10], 12.6 µM (active); in assay [6], 2 µM (active). Besides, the Potency entry in assay [11] was “inactive”. In addition, the compound was classed as inactive in assay [12].
